This is part of a sample that, as a whole, favours compounds with a hit. Of some 83,000 tested, about 20% had one in any assay.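 A percent growth of 40 corresponds to 60% growth inhibition; 0 means no net growth; -100 means all cells died. Active threshold: below 10.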 Unmarked numbers belong to inactive results. Active and inactive are the calls of the source.
Assays:
Assay in all cases: NCI-60 one-dose screen, 48 h (100 = growth as untreated, 0 = no growth, -100 = all killed)
Conditions in all cases: 10 µM unless noted
SR leukemia = system: SR leukemia
RPMI-8226 leukemia = system: RPMI-8226 leukemia
OVCAR-5 ovarian = system: OVCAR-5 ovarian
OVCAR-4 ovarian = system: OVCAR-4 ovarian
SK-OV-3 ovarian = system: SK-OV-3 ovarian
IGROV1 ovarian = system: IGROV1 ovarian
OVCAR-3 ovarian = system: OVCAR-3 ovarian
HS 578T breast = system: HS 578T breast
NCI/ADR-RES ovarian = system: NCI/ADR-RES ovarian
OVCAR-8 ovarian = system: OVCAR-8 ovarian

SMILES	growth (SR leukemia)	growth (RPMI-8226 leukemia)	growth (OVCAR-5 ovarian)	growth (OVCAR-4 ovarian)	growth (SK-OV-3 ovarian)	growth (IGROV1 ovarian)	growth (OVCAR-3 ovarian)	growth (HS 578T breast)	growth (NCI/ADR-RES ovarian)	growth (OVCAR-8 ovarian)
COc1ccc(/C=C\c2cc(OC)c(OC)c(OC)c2)c(NS(=O)(=O)c2ccc(C(C)(C)C)cc2)c1O	16.4%	27.9%	32.4%	28.2%	31%	38.5%	0.435% (active)	35.4%	9.51% (active)	–
CCn1cc(C2NC(=O)c3cc(F)ccc3N2)c2cccc(Cl)c21 (configuration not stated)	-10.1% (active)	9.88% (active)	36%	–	27.7%	18.2%	6.84% (active)	12.4%	1.68% (active)	-35.9% (active)
COc1ccc(-c2nnc(COc3ccc(NS(=O)(=O)c4ccc(OC)cc4)cc3F)o2)cc1	50.6%	43.4%	94.2%	–	83.9%	84.5%	76.7%	88.2%	55.3%	82.5%
COc1ccc(/C=c2\sc3n(c2=O)C2C(NN=3)N(C)C(=O)N2C)cc1 (configuration not stated)	-10.6% (active)	20.3%	54.9%	–	–	40%	-3.86% (active)	8.08% (active)	10.4%	35%
COc1cc(-c2csc(NC(=O)c3cc(C(F)(F)F)cc(C(F)(F)F)c3)n2)cc(OC)c1OC	40.4%	14.1%	60.1%	23.4%	35.4%	46%	10.6%	35.1%	–	–
O=C(CCCn1c2c(sc3ccccc32)c(=O)n2nnc(-c3ccccc3)c12)NCCc1cnc[nH]1	55.2%	-4.25% (active)	-82.1% (active)	–	5.51% (active)	–	-49.7% (active)	23.4%	21.2%	-50.6% (active)
O=C(O)c1ccc(-n2c(=O)c3ccccc3c3ccccc3c2=O)cc1	87.6%	103%	99.6%	–	101%	116%	111%	–	112%	111%
Cc1cccc(NC(=O)c2sc3nc4c(cc3c2N)CCC4)c1C	25%	-5.02% (active)	44%	–	37.9%	44.6%	–	28.6%	-16.2% (active)	14.1%

Source: PubChem BioAssay (NCI)
